SMN2 splice up: SMN2 splice variant enhancement. HEK293 SMN2-luciferase splicing reporter, luminescence, 30-36 h. Potency, µM (doses to about 46.1 µM), inactives show top-dose activity change, positive = activation, most hits filed as activators. 210,000 compounds, 2.8% hits. AID 1458; further: % of control where 0% means no effect; nearly all actives have a fitted effect of over 55% in size
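HEK293 cells carry an SMN2 […]–luciferase reporter in which exon 7 inclusion puts luciferase in frame. Cells were plated 10-12 h before compound addition, then incubated 30-36 h at 37C. ONE-Glo luminescence was read; sodium butyrate at 4.5 mM final served as control.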
FLuc counter: counter-screen for miR-21 project: firefly luciferase inhibitors or activators; P08659; purified FLuc, Km substrates, luminescence inhibition; Potency, µM (doses to about 57.5 µM), without a hit: at the highest dose activity change, negative = inhibition, most hits filed as inhibitors; 360,000 compounds, 6.9% hits; AID 588342;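 further: plate controls were vehicle for no effect and reference inhibitor for full effect; nearly all actives have a fitted effect of over 55% in size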
Target sequence (P08659 whole entry, looked up): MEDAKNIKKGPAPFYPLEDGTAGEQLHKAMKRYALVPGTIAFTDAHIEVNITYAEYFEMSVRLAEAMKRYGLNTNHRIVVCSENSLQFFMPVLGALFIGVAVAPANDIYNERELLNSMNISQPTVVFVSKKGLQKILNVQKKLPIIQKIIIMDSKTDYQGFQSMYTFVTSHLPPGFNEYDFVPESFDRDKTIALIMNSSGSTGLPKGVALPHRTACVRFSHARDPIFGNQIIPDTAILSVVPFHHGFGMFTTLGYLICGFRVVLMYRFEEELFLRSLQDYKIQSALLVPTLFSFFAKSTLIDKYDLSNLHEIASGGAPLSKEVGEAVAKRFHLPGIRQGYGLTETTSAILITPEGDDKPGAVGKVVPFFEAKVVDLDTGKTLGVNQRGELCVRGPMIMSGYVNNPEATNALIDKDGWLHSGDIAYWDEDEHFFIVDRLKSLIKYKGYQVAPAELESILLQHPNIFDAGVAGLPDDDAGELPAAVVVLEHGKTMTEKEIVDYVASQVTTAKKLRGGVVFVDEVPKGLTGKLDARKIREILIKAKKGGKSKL
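Biochemical qHTS of compounds, final roughly 60 µM downward over six points, against 10 nM purified firefly luciferase using Km concentrations of substrates (10 uM D-luciferin, 10 uM ATP) in Tris acetate pH 7.5 buffer; luminescence output.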
Rab9 promoter act: Rab9 promoter activation; AID 485297; Potency, µM (titrated, usually from 9.22 µM), for the others: at the top dose activation, negative = inhibition, actives largely listed as activators; 320,000 compounds, 2.8% hits; Huh7 Rab9 promoter-luciferase reporter, luminescence, 24 h; further: % of control where 0% means no effect; nearly all actives have a fitted effect of over 60% in size
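Quantitative HTS format; Huh7 Rab9-luciferase reporter cells (1500/well) receive compound 2 h post-plating, incubate 24 h at 37 °C, then get luciferase reagent for 10 min before luminescence reading.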
KinaseGlo FLuc: blocks Kinase-Glo luciferase, a counter-screen artifact. Potency, µM (titrated, usually from 38.3 µM), for the others: at the highest dose activity change, negative = inhibition, hits mostly inhibitors. Kinase-Glo luciferase, ATP luminescence, 8 min. 200,000 compounds, 0.28% hits. AID 1379. Q27757; further: on the % scale 0 is the no-effect control and ±100 the full control effect; nearly all actives have a fitted effect of over 60% in size
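Inhibition of Kinase-Glo luciferase light generation was assessed at 10 uM ATP in pH 7.2 imidazole buffer, with luminescence measured after eight minutes at ambient temperature.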
ELG1 genotoxic: induces genotoxicity in HEK293T cells with luciferase-tagged ELG1; Potency, µM (titrated, usually from 46 µM), for inactives: at the highest dose activity change, positive = activation, usual class: activators; 330,000 compounds, 1.3% hits; HEK293T ELG1-luciferase reporter, luminescence, 16 h; AID 504466; further: % of control where 0% means no effect; nearly all actives have a fitted effect of over 60% in size
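DMSO vehicle served as control against compound-treated ELG1-luciferase HEK293T cells; exposure lasted 16 hr at 37 °C and 5% CO2, followed by ONE-Glo luminescence detection after 30 min.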
NPC1 promoter act: activators of NPC1 promoter. Huh7 NPC1 promoter luciferase reporter, 24 h. Potency, µM (top dose mostly 9.22 µM), for inactives: top-dose activation, usual class: activators. 320,000 compounds, 2.4% hits; further: % of control where 0% means no effect; nearly all actives have a fitted effect of over 60% in size
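Readout is luciferase luminescence, reflecting NPC1 promoter activation in stably transfected Huh7 cells after 24 h compound exposure at 37 °C in reduced-serum medium with 10% FBS.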
* marks the source's active call; other numbers are inactive results. Most compounds without a hit are left out; they make up all but 7.4% or so of the library. The call rests on the fitted dose curve; in most records, active means well fitted curve in the direction sought with a large enough effect; inconclusive means small, poorly fitted or top-dose-only effect, or another doubt; inactive means no such curve, though single readings can be large; an effect the other way counts as inactive or inconclusive. Potency means the concentration at half of the fitted maximal effect.

Results for CCOC(=O)c1c(C)[nH]c(C(=O)COC(=O)C2CC2C)c1C (stereo not given) ?
SMN2 splice up: inconclusive; FLuc counter: 3.4µM*; Rab9 promoter act: 3.2µM*; KinaseGlo FLuc: -2%; ELG1 genotoxic: 2.6µM*; NPC1 promoter act: 3.5µM*

Results for Cc1ccccc1OCC(=O)Nc1ccc(NC(=O)c2ccco2)cc1 ?
SMN2 splice up: -4%; FLuc counter: -1%; Rab9 promoter act: 12%; KinaseGlo FLuc: 5%; ELG1 genotoxic: 9%; NPC1 promoter act: 1%

What do the screens show for `COc1cccc(OC)c1C(=O)Nc1nnc(C)s1`?
SMN2 splice up: -8%; FLuc counter: 2%

How did CCCCC(=O)Nc1nnc(-c2ccc(OC)cc2)s1 do in these assays?
SMN2 splice up: inconclusive; FLuc counter: inconclusive; Rab9 promoter act: 27%; KinaseGlo FLuc: -1%; ELG1 genotoxic: 6%; NPC1 promoter act: 27%

How did Cc1cccc(OCC(=O)OCC(=O)Nc2sccc2C(N)=O)c1 do in these assays?
ELG1 genotoxic: 0%

How did COc1ccc2nc(NC(=O)C3CCCO3)sc2c1 (stereo not given) do in these assays?
FLuc counter: 9.5µM*; Rab9 promoter act: inconclusive; KinaseGlo FLuc: -4%; ELG1 genotoxic: inconclusive; NPC1 promoter act: 1.1µM*

Results for O=C(CSc1nc(-c2ccc(F)cc2)nc2ccc(F)cc12)Nc1cccc(C(=O)O)c1 ?
SMN2 splice up: -11%; FLuc counter: inconclusive; Rab9 promoter act: -5%; KinaseGlo FLuc: 0%; ELG1 genotoxic: 0%; NPC1 promoter act: -2%

What do the screens show for `Cc1ccc(Nc2nnc(SCC(=O)Nc3ccccc3[N+](=O)[O-])s2)cc1`?
SMN2 splice up: 3%; FLuc counter: inconclusive; Rab9 promoter act: 5%; KinaseGlo FLuc: -1%; ELG1 genotoxic: 2%; NPC1 promoter act: 7%

What do the screens show for `CCn1nc(C(=O)OCC(=O)NCC(C)C)c2ccccc2c1=O`?
SMN2 splice up: -4%; FLuc counter: -2%; Rab9 promoter act: 1%; KinaseGlo FLuc: 3%; ELG1 genotoxic: 3%; NPC1 promoter act: -5%

Results for N=c1oc2ccccc2cc1C(=O)Nc1ccc(F)cc1 ?
FLuc counter: 0.85µM*; Rab9 promoter act: 0.5µM*; ELG1 genotoxic: 5.2µM*; NPC1 promoter act: 0.79µM*

How did COc1cccc(/C=N/n2c(-c3ccco3)nc3ccccc3c2=O)c1 do in these assays?
SMN2 splice up: 0.79µM*; FLuc counter: 13µM*; Rab9 promoter act: 0.56µM*; KinaseGlo FLuc: -1%; ELG1 genotoxic: 2%; NPC1 promoter act: 0.4µM*

Results for COc1ccc(Cl)cc1-c1nc(N)nc(N(C)C)n1 ?
SMN2 splice up: 9%; FLuc counter: 3%; Rab9 promoter act: -4%; KinaseGlo FLuc: 4%; ELG1 genotoxic: -1%; NPC1 promoter act: 1%

Results for Cn1cc(C(=O)Nc2ccccn2)c(=O)c2ccccc21 ?
FLuc counter: 15µM*; Rab9 promoter act: inconclusive; ELG1 genotoxic: inconclusive; NPC1 promoter act: inconclusive

What do the screens show for `Fc1cccc(Cl)c1CNc1ccc(N2CCCC2)cc1`?
SMN2 splice up: -12%; FLuc counter: 9.5µM*; Rab9 promoter act: 17%; KinaseGlo FLuc: -1%; ELG1 genotoxic: 6%; NPC1 promoter act: 14%

How did Oc1ccc(-c2nnc(SCc3ccccc3)o2)cc1 do in these assays?
FLuc counter: 27µM*; Rab9 promoter act: 9%; ELG1 genotoxic: inconclusive; NPC1 promoter act: inconclusive

How did COc1cccc(/C=C/c2[nH]c(=O)[nH]c(=O)c2[N+](=O)[O-])c1O do in these assays?
FLuc counter: 17µM*; Rab9 promoter act: 6%; ELG1 genotoxic: 0%; NPC1 promoter act: 1%

Results for CCN(CC)c1ccc(CN(C(=O)Cc2coc3ccc(C)cc23)C2CCS(=O)(=O)C2)cc1 (stereo not given) ?
SMN2 splice up: -14%; FLuc counter: 6%

Results for CCS(=O)(=O)N1CC(=O)N(c2cccc(C)c2C)C(C)(C(=O)NC2CCCCC2)C1 (stereo not given) ?
FLuc counter: 0%

What do the screens show for `Cc1c(Cl)cnc(NC(=O)CSc2nnc3ccccn23)c1Cl`?
SMN2 splice up: inconclusive; FLuc counter: inconclusive; Rab9 promoter act: inconclusive; KinaseGlo FLuc: 3%; ELG1 genotoxic: 18µM*; NPC1 promoter act: 21%

How did CC(=O)NC1=NC(=O)/C(=C/c2cc(C)n(-c3ccc(NC(C)=O)cc3)c2C)S1 do in these assays?
SMN2 splice up: 12%; FLuc counter: 5.4µM*; Rab9 promoter act: inconclusive; KinaseGlo FLuc: 4%; ELG1 genotoxic: -4%; NPC1 promoter act: inconclusive

How did Cc1ccc(-c2cc(C(=O)N/N=C/C=C/c3ccccc3)n[nH]2)s1 do in these assays?
SMN2 splice up: -30%; FLuc counter: 9.5µM*; Rab9 promoter act: -2%; KinaseGlo FLuc: 0%; ELG1 genotoxic: -2%; NPC1 promoter act: -3%

What do the screens show for `COc1ccccc1NC(=O)C1=C(C)Nc2ncnn2C1c1cccn1C` (stereo not given)?
FLuc counter: -1%

How did O=C(c1cc(-c2ccccc2)on1)N1CCCC1 do in these assays?
SMN2 splice up: 11µM*; FLuc counter: 9.5µM*; Rab9 promoter act: 0.89µM*; KinaseGlo FLuc: -7%; ELG1 genotoxic: 1.6µM*; NPC1 promoter act: 0.79µM*

Results for COc1ccc2oc(C(=O)NC(C)(C)C)c(C)c2c1 ?
SMN2 splice up: 13µM*; FLuc counter: 15µM*; Rab9 promoter act: 4µM*; KinaseGlo FLuc: -3%; ELG1 genotoxic: inconclusive; NPC1 promoter act: inconclusive

How did Cc1ccc(OCCn2cnc3ccccc3c2=O)c([N+](=O)[O-])c1 do in these assays?
SMN2 splice up: 16µM*; FLuc counter: inconclusive; Rab9 promoter act: 1.8µM*; KinaseGlo FLuc: -4%; ELG1 genotoxic: inconclusive; NPC1 promoter act: 2.8µM*

What do the screens show for `COc1ccc(OCC(=O)Nc2ccc3c(c2)CCC3)cc1`?
Rab9 promoter act: 16%; ELG1 genotoxic: -1%; NPC1 promoter act: -6%

How did CC(C)Cc1ccc(/C=C/C(=O)N2CCOCC2)cc1 do in these assays?
SMN2 splice up: 13µM*; FLuc counter: 11µM*; Rab9 promoter act: 2.2µM*; KinaseGlo FLuc: 0%; ELG1 genotoxic: inconclusive; NPC1 promoter act: 2.8µM*

What do the screens show for `Oc1ccc(/C=N/Nc2ccccc2)cc1`?
SMN2 splice up: -6%; FLuc counter: -16%; Rab9 promoter act: 11%; KinaseGlo FLuc: -1%; ELG1 genotoxic: 9%; NPC1 promoter act: -1%

Results for Cn1c(=O)c2c(nc(SCC(=O)Nc3ccccc3F)n2Cc2ccccc2F)n(C)c1=O ?
SMN2 splice up: 1%; FLuc counter: 0%

Results for Cc1nc(-c2ccccc2)nc2[nH]c(-c3ccccc3)cc(=O)c12 ?
SMN2 splice up: 5%; FLuc counter: 0%; Rab9 promoter act: 14%; KinaseGlo FLuc: -1%; ELG1 genotoxic: 22%; NPC1 promoter act: -1%

Compound activity (PubChem)
